In the supplement of paper PMC11732987, “Enantioselective OTUD7B fragment discovery through chemoproteomics screening and high-throughput optimisation” (Communications Chemistry, 2025):

What was measured:
Assay in all cases: log2 ratio of Biotin-Ahx-Ub-VS probe labelling (fragment/DMSO); higher = less target engagement (more negative = stronger competition), active = hit call of the paper (q ≤ 0.05, log2 ratio ≤ -1)
Conditions in all cases: compound concentration: 200 uM; treatment time: 3 h
USP19 = target: T1, USP19 (UniProt O94966)
T1 sequence (whole entry): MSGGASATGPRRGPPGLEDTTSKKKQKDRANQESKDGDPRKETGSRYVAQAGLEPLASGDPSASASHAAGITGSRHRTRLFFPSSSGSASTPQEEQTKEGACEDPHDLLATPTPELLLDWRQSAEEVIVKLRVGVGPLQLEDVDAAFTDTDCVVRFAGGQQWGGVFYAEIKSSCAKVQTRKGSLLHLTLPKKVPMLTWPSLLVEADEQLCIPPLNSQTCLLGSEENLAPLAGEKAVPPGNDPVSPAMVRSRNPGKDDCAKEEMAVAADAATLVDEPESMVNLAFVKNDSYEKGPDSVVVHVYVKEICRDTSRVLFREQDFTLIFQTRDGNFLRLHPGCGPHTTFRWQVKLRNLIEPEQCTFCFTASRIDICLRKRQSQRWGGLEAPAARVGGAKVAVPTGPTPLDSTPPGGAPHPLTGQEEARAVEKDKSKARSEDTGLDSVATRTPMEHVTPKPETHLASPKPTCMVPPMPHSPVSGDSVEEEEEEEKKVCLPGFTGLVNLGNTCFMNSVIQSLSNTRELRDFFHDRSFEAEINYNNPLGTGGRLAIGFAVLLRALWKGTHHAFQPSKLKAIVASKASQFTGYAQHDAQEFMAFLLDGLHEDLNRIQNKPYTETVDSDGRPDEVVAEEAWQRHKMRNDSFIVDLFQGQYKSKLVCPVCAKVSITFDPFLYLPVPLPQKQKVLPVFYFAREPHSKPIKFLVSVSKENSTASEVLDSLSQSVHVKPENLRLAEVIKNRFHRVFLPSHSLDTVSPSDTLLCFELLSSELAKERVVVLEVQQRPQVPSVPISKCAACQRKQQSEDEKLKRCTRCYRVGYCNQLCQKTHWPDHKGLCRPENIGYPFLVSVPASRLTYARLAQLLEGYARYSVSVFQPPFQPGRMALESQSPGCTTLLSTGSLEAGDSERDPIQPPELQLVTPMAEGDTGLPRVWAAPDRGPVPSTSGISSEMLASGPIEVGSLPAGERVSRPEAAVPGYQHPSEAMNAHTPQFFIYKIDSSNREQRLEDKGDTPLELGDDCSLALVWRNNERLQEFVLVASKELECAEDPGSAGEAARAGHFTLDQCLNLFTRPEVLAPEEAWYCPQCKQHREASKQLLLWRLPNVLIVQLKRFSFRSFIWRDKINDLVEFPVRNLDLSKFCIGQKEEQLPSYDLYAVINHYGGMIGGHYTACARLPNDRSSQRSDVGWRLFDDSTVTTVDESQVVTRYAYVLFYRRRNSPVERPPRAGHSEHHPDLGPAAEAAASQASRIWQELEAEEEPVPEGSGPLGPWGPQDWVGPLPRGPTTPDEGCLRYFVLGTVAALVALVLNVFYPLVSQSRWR
Method in brief: (§1)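 Triplicate samples of HEK293T lysate, 495 µg each, received fragment at 200 µM or vehicle for 3 h, followed by Biotin-Ahx-Ub-VS (0.5 µM final) for 1 h. After NeutrAvidin enrichment of labelled DUBs and LysC/trypsin digestion, peptides were run by diaPASEF LC-MS/MS. The values are average log2 fragment/vehicle ratios from global-median-normalised Spectronaut label-free quantities, tested by unpaired t-test on proteins having ≥2 unique peptides.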

USP24 = USP24 (UniProt Q9UPU5)
Method in brief: as §1

USP25 = target: T2, USP25 (UniProt Q9UHP3)
T2 sequence (whole entry): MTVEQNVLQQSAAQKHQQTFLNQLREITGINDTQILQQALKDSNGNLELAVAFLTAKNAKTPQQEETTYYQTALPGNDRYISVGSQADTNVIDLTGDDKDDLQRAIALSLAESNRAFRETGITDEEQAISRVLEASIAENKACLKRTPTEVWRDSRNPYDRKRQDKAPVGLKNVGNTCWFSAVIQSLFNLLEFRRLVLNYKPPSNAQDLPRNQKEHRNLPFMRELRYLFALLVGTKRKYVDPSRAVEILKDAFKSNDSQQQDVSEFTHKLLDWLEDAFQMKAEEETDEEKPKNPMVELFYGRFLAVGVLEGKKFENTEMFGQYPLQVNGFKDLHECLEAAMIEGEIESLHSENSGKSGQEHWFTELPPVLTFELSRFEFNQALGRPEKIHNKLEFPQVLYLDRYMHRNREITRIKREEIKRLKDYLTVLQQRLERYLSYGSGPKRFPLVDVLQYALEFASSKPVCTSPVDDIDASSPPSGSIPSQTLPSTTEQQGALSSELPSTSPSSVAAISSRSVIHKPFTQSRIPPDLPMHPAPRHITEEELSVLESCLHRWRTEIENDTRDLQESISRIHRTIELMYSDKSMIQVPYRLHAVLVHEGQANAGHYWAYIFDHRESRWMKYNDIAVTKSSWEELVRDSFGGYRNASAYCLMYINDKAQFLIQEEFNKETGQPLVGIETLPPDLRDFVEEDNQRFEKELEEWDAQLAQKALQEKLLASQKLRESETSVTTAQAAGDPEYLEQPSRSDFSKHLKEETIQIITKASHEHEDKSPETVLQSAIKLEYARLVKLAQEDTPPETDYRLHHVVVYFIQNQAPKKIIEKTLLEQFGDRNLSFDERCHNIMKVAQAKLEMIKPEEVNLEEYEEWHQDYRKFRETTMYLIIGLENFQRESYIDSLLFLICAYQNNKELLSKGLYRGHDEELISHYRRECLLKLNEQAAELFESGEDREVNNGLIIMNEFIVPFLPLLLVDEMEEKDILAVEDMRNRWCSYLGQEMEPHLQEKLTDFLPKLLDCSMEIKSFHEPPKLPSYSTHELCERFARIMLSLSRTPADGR
Method in brief: as §1

USP28 = target: T3, USP28 (UniProt Q96RU2)
T3 sequence (whole entry): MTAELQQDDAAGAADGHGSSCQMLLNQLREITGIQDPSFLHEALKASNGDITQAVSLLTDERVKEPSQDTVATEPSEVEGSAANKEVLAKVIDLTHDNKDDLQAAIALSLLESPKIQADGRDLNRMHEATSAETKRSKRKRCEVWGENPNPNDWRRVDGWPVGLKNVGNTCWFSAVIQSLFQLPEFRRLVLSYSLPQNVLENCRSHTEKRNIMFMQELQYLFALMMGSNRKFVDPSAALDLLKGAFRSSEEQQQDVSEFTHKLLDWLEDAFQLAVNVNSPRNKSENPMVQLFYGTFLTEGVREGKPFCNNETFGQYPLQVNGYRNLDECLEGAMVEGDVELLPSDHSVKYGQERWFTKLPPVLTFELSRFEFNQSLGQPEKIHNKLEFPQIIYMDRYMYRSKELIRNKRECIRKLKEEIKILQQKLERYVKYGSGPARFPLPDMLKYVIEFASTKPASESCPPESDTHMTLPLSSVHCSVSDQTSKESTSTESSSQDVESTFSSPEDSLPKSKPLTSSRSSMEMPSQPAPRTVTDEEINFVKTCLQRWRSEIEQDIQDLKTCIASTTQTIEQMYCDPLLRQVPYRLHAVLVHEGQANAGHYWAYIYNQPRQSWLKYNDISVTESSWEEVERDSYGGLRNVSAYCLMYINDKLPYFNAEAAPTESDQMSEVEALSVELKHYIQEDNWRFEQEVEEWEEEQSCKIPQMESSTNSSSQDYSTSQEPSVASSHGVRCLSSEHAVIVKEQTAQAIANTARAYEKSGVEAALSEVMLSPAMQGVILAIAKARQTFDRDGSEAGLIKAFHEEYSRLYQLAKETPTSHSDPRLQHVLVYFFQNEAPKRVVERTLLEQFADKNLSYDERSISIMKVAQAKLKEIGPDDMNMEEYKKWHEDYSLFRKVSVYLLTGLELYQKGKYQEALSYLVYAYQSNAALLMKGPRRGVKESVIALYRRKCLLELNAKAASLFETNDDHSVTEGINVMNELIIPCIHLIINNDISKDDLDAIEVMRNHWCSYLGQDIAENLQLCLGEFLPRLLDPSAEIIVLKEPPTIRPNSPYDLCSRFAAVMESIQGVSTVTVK
Method in brief: as §1

Measured: log2 ratio of Biotin-Ahx-Ub-VS probe labelling

Chain of USP24 (Q9UPU5 whole entry): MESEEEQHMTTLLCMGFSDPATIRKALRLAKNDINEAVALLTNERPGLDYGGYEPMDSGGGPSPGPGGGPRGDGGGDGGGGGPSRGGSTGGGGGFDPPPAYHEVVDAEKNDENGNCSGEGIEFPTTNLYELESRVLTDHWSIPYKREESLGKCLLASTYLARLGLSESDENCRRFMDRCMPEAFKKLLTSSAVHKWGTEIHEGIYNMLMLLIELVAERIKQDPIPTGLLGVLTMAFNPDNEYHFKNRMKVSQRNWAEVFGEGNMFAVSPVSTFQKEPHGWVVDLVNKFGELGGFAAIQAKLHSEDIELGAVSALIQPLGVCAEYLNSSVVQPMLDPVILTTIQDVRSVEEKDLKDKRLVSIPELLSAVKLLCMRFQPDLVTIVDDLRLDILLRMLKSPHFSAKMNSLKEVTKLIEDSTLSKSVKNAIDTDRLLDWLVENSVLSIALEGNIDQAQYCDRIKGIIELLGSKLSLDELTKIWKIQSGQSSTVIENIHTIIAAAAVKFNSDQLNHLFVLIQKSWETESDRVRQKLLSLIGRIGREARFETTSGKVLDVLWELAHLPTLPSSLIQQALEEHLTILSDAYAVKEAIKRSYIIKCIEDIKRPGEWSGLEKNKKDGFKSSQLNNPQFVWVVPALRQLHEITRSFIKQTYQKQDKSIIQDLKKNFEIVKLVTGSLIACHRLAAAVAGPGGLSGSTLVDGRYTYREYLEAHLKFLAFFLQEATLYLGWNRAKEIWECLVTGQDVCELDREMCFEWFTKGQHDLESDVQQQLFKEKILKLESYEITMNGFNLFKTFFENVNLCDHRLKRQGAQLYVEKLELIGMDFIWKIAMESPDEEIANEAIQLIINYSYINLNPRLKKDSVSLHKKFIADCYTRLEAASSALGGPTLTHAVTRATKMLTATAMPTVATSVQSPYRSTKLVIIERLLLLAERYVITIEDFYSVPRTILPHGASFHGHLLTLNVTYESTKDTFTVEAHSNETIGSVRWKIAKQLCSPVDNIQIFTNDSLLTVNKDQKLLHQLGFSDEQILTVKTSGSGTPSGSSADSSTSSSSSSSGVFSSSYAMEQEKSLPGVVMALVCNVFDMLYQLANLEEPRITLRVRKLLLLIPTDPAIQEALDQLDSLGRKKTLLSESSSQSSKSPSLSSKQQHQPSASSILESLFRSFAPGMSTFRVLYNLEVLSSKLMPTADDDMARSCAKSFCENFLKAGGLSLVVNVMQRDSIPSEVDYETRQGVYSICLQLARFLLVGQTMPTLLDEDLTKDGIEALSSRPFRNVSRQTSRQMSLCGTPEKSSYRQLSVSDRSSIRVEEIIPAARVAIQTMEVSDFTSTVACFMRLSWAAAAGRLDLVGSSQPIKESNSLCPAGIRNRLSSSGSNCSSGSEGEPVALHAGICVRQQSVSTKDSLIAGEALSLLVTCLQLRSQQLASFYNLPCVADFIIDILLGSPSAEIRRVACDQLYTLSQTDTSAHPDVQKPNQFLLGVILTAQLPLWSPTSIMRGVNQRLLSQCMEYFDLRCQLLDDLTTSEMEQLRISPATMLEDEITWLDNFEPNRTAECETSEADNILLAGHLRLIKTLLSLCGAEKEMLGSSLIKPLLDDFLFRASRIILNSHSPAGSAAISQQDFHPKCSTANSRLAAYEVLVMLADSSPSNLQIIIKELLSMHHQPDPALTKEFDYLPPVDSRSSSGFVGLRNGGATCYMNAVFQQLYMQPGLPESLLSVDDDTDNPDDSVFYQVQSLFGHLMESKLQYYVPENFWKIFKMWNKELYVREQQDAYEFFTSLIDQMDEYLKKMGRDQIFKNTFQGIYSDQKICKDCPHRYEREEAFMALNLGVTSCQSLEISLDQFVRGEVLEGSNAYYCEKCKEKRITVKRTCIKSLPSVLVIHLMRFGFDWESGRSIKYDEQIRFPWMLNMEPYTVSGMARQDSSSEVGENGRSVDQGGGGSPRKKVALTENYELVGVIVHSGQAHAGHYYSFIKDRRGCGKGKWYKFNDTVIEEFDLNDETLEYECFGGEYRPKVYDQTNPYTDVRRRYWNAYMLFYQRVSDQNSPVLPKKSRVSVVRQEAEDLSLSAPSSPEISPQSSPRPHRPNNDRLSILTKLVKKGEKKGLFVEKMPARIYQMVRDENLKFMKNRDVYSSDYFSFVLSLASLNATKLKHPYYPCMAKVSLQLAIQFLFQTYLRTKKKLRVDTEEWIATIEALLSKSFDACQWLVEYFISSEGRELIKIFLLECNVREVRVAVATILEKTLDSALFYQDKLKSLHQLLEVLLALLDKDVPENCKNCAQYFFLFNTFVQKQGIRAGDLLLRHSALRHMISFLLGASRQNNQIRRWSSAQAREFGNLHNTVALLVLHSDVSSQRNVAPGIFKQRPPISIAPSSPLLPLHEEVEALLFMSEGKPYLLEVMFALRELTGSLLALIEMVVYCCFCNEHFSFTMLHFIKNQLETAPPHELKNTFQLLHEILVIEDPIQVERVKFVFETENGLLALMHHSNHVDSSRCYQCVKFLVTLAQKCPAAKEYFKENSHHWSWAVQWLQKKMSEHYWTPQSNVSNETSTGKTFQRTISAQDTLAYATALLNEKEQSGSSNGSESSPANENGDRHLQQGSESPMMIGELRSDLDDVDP

Cc1cccnc1NC(=O)C1CCN(C(=O)CCl)CC1.Cl
inactive: USP19 -0.314 | USP24 -0.409 | USP25 -0.184 | USP28 -0.564
